Screening data as filed in PubChem BioAssay.
OPRM1-OPRD1 inv: inverse agonists of MOR-DOR heterodimerization, primary screen, cell-based, luminescence; inhibition, % at 9.3 µM; Mu-type opioid receptor (Homo sapiens) + Delta-type opioid receptor (Homo sapiens), …; AID 504357, 2011; cell-based MOR-DOR heterodimer luminescence, inverse agonism; actives 0.21% (n = 340,000); in the data active means inhibition above about 22%, passing the limit was not always enough
HTR5A inv ag: HTR5A inverse agonists in luminescence cell assay, primary screen, counter-screen for OPRM1-OPRD1 heterodimer inverse agonist project, full-deck HTS | 5-hydroxytryptamine receptor 5A (Homo sapiens), P47898 | HTR5A cell line, inverse agonism | inhibition, % at 9.3 µM | actives 0.083% (n = 340,000) | AID 504634, 2011; in the data active means inhibition mostly above about 23%, no sharp cut-off; inactive means mostly below about 18%
Target sequence (P47898 whole entry, looked up): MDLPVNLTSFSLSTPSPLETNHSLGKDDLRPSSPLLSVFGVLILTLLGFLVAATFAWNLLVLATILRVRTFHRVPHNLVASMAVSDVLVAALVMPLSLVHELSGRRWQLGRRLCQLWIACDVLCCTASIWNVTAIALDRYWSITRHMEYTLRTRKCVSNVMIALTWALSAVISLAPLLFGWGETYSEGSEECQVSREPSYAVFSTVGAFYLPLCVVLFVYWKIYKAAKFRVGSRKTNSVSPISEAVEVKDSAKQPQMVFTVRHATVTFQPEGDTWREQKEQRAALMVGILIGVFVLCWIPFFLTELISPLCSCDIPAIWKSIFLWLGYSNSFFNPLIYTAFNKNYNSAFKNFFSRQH
HTR5A ag: HTR5A agonists in luminescence cell assay, primary screen, counter-screen for OPRM1-OPRD1 heterodimer agonist project, full-deck HTS | actives 0.61% (n = 340,000) | 5-hydroxytryptamine receptor 5A (Homo sapiens), P47898 | cell-based | activation, % at 9.3 µM; in the data active means activation mostly above about 9.5%, no sharp cut-off; inactive means mostly below about 7.6%
MOR-DOR ag: agonists of OPRM1-OPRD1 heterodimerization, primary screen, cell-based, luminescence. cells. activation, % at 9.3 µM. actives 0.3% (n = 340,000). AID 504326, 2011; in the data active means activation above about 18%
Of the large screens only hits and unclear results are named; the others gave an inactive call. Only some compounds are listed: those with a hit (about 1.1% of all), similar ones and a draw of the others.

CSc1ncccc1C(=O)OCC(=O)NCc1ccccc1	HTR5A ag 12.9
CSc1ccc(Cl)c(C(=O)Nc2cc(S(=O)(=O)N3CCOCC3)ccc2N2CCOCC2)c1	none
COc1cccc(C(=O)O/N=C(\N)c2ccc([N+](=O)[O-])cc2)c1OC	HTR5A ag 13.1
COc1cc(CNCCc2c[nH]c3ccccc23)ccc1OCc1ccc(F)cc1	HTR5A ag 10.8
NC(=O)NC(=O)COC(=O)CCSc1ccccc1	none
CCOC(=O)c1ccc(Nc2ncnc3c2cnn3C)cc1	none
C=CC(=O)Nc1cccc(Nc2nc(N[C@H]3CC[C@H](N(C)C)CC3)nc3c2ncn3C(C)C)c1	MOR-DOR ag 35.8
Cc1ccccc1/C(N)=N/OC(=O)c1cccs1	HTR5A ag 11.6
Cc1c(C(=O)NC2CCCCC2)sc2ncnc(N3CCN(c4ccccc4)CC3)c12	HTR5A ag 11.3
CCC1=[N+](CC(=O)c2ccc(Br)cc2)CCn2c(C)ccc21	HTR5A ag 11.9
Cn1c(CN2CCCCC2)nc2cc(NC(=O)c3ccc(F)cc3)ccc21	HTR5A ag 9.2
Cc1ccc(S(=O)(=O)N/N=C/c2ccccc2F)cc1[N+](=O)[O-]	HTR5A ag 12.4
O=C(c1ccc(Cl)c(S(=O)(=O)NCc2ccco2)c1)N1CCN(c2ccccc2F)CC1	HTR5A ag 12.9
CC1Cc2ccccc2N1C(=O)COC(=O)c1cccnc1Cl (stereo not given)	HTR5A ag 10.9
CC1CN(N=Cc2ccc([N+](=O)[O-])o2)C(=N)O1 (stereo not given)	HTR5A ag 8.2
COc1cc(CCC(=O)Nc2nccs2)cc(OC)c1OC	none
O=C(Nc1ccccc1F)c1ccc(Br)o1	HTR5A ag 13.0
Cc1cccc(-c2noc(CCCC(=O)N3CCOCC3)n2)c1	HTR5A ag 9.8
CC(=O)Nc1ccc(Nc2c([N+](=O)[O-])c(=O)n(-c3ccccc3)c3ccccc23)cc1	none
CCCCCCCCCCCCCCCC[N+](C)(C)Cc1ccc(F)cc1	HTR5A ag 11.0
CCNc1nc(NC(C)(C)C)nc(SCC(N)=O)n1	none
CCn1c(NCc2ccccn2)nc2c1c(=O)n(C)c(=O)n2C	HTR5A ag 13.9
O=S(=O)(N/N=C1/CCCc2ccccc21)c1ccc(Br)cc1	none
COc1ccc(NC(=O)CCC(=O)Nc2nnc(C(C)C)s2)cc1Cl	HTR5A ag 12.0
CC(C)C(NC(=O)c1c(F)cccc1F)C(=O)OCN1C(=O)c2ccccc2C1=O (stereo not given)	none
Cn1cnc(C(=O)NC2CCN(C(=O)OC(C)(C)C)CC2)c1C(=O)NC1CCN(C(=O)OC(C)(C)C)CC1	none
Cn1c(-c2c(N)n(CCCc3ccccc3)c3nc4ccccc4nc23)nc2ccccc21	MOR-DOR ag 57.9
COc1ccccc1C1=NN(C(=O)c2ccccc2)C(c2ccc(Br)cc2)C1 (stereo not given)	none
O=C(CSc1nc(O)cc(=O)n1-c1ccc(Cl)c(Cl)c1)Nc1ccc(Cl)cc1Cl	HTR5A ag 10.4
O=C(c1ccccc1F)N(Cc1ccccc1)C1CCS(=O)(=O)C1 (stereo not given)	none
CCc1nc2ccc(C(=O)NCCCN3CCN(c4ccccc4F)CC3)cc2nc1CC	none
CCCc1cc(=O)[nH]c(SCC(=O)Nc2cc(S(=O)(=O)N(CC)c3ccccc3)ccc2Cl)n1	none
Cc1cc([N+](=O)[O-])ccc1NC(=O)c1csc(C)c1C	HTR5A ag 13.3
COc1ccc(CNC(=O)Cc2cccs2)cc1	none
CCc1ccccc1C1=CC(=O)C[C@H](c2ccc(OC)cc2)C1	none
O=C(Oc1ccc(NC(=O)c2cc3c(cc2Br)OCO3)cc1)c1ccccc1	none
O=C(NCc1ccccc1Cl)c1ccc(S(=O)(=O)N2CCCC2)cc1	HTR5A ag 11.3
Cc1c(C(=O)Nc2cccc(F)c2)cnn1-c1ccccc1	none
CN(C)S(=O)(=O)c1ccc(C(=O)OCC(=O)N2CC3(C)CC2CC(C)(C)C3)cc1 (stereo not given)	HTR5A ag 12.7
CC(C)(C)C(=O)N1CCC(O)(CS(=O)(=O)Cc2ccccc2)CC1	none
COC(=O)C1=C(O)/C(=C\c2ccc(CNC(=O)C(=O)Nc3ccc(C)cc3)o2)N=C1C	none
O=C(COc1ccc(Cl)cc1Cl)N/N=C/c1cccnc1	none
O=C(NCc1ccccc1Cl)NCc1ccccc1Cl	none
COc1cc(/C=N\NC(=O)c2ccc(-c3ccccc3)cc2)ccc1OCC(N)=O	HTR5A ag 10.7, MOR-DOR ag 19.9
COc1ccc(OCC(=O)OCC(=O)c2ccc(OC)c(F)c2)cc1	none
CN1CCN(Cc2nc3ccccc3c(=O)n2Cc2nc(-c3ccccc3F)cs2)CC1	none
CC(C)(C)OC(=O)C[C@@H]1C/C=C\C[C@@H](CC(=O)N(CCO)Cc2ccccc2)C(=O)N2CCC[C@@H]2COC1=O	none
Cc1nc([N+](=O)[O-])c(C(=O)OCc2cccc(Br)c2)n1C	none
CC(C)Cn1c(N)c(C(=O)NCC2CCCO2)c2nc3ccccc3nc21 (stereo not given)	OPRM1-OPRD1 inv 44.2
CCN1CCN(Cc2ccc(NC(=O)c3cc(NC(=O)c4cnn(-c5ccccc5)c4N)cc(OC)c3)cc2C(F)(F)F)CC1	HTR5A ag 12.5
COc1ccc(NC(=O)c2ccc3ccccc3n2)cc1S(=O)(=O)N1CCCCC1	none
Cc1cccc(CCNCc2c(C(=O)O)c(C)n(-c3ccccc3)c2C)c1	none
COc1ccc(-c2cc(-c3ccccc3)c(C#N)c(SCC(=O)O)n2)cc1	none
CC(C)(C)C(=O)N1CCC(O)(CS(=O)(=O)Cc2ccc(Cl)cc2)CC1	HTR5A ag 12.3
CC(Nc1ccccc1N1CCCCC1)C(=O)N1CCc2ccccc21 (stereo not given)	none
CN(Cc1ccccc1)C(=O)C1CCN(S(=O)(=O)c2cc([N+](=O)[O-])ccc2Cl)CC1	HTR5A ag 13.4
COc1cccc(/C(O)=C2/C(=O)C(=O)N(CCN(C)C)C2c2ccc(Br)cc2)c1 (stereo not given)	HTR5A ag 10.3
O=S(=O)(c1cccs1)N1CCC2(CC1)OCCN2S(=O)(=O)c1ccccc1	none
CCOC(=O)N1CCN(C(=O)CSc2nc3c([nH]c4ccccc43)c(=O)n2CC)CC1	none
O=C(NCc1cccs1)C1CCN(S(=O)(=O)c2cccc3cccnc23)CC1	HTR5A ag 13.7
O=C(OCc1nnc(-c2cccs2)o1)C1=NN(c2ccccc2)C(=O)CC1	none
Cc1ccccc1-n1c(=O)n(Cc2ccc(C(=O)O)cc2)c(=O)c2[nH]cnc21	none
CC1CCCC/C1=N\NS(=O)(=O)c1ccc(Br)cc1 (stereo not given)	HTR5A ag 11.5
CCO[C@@H]1OC(C(=O)NCc2ccccc2)=C[C@H](c2ccc3c(c2)OCO3)[C@H]1CCCO	none
COc1ccccc1NC(=S)N(Cc1ccccc1)Cc1cccs1	HTR5A ag 9.3
O=C(Nc1ccccc1Cl)C(Cl)C(=O)c1ccccc1 (stereo not given)	OPRM1-OPRD1 inv 52.3
CSc1ncccc1C(=O)OCC(=O)NC(C)CCc1ccccc1 (stereo not given)	none
O=S(=O)(N/N=C/c1ccccc1F)c1ccccc1	none
